Measured values as given in PubChem BioAssay AID1159580 (chemical genetic matrix, 2015).
Screen size: about 5,500 compounds; about 2,000 (36%) were called active. About 18% were inconclusive and are not listed. No stated cut-off is given here; in the data, active means normalized growth mostly below about 0.91 (no sharp cut-off); inconclusive means no clear call, values can overlap the other calls; inactive means mostly above about 0.92. This is one part of the list.

Assay: chemical genetic growth profiling, strain panel (AID 1159580);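 further: tested at 20 µM; growth read once vehicle control cultures reached saturation at 30 °C; 1 = growth at the plate median or of vehicle wells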
Conditions: growth OD
[1] = S. cerevisiae deletion strains, locus YGR078C, strain PAC10, stronger effect = lower value
[2] = S. cerevisiae deletion strains, locus YJR075W, strain HOC1, stronger effect = lower value
[3] = S. cerevisiae deletion strains, locus YMR307W, strain GAS1, stronger effect = lower value
[4] = S. cerevisiae deletion strains, locus YNL153C, strain GIM3, stronger effect = lower value

Measured: normalized growth

NC(=O)NCC(N)C(=O)O (stereo unspecified)
inactive: S. cerevisiae deletion strains, locus YBR021W, strain FUR4, stronger effect = lower value 1.06 | S. cerevisiae deletion strains, locus YBR229C, strain ROT2, stronger effect = lower value 1.01 | S. cerevisiae deletion strains, locus YCL029C, strain bik1, stronger effect = lower value 0.988 | S. cerevisiae deletion strains, locus YDL035C, strain GPR1, stronger effect = lower value 1.04 | S. cerevisiae deletion strains, locus YDL074C, strain BRE1, stronger effect = lower value 1.03 | S. cerevisiae deletion strains, locus YDL101C, strain DUN1, stronger effect = lower value 1.02 | S. cerevisiae deletion strains, locus YDL134C, strain PPH21, stronger effect = lower value 1.03 | S. cerevisiae deletion strains, locus YDL185W, strain tfp1, stronger effect = lower value 0.989 | S. cerevisiae deletion strains, locus YDL192W, strain arf1, stronger effect = lower value 1 | S. cerevisiae deletion strains, locus YDR101C, strain arx1, stronger effect = lower value 0.975 | S. cerevisiae deletion strains, locus YDR162C, strain NBP2, stronger effect = lower value 1.04 | S. cerevisiae deletion strains, locus YDR318W, strain mcm21, stronger effect = lower value 0.999 | S. cerevisiae deletion strains, locus YDR388W, stronger effect = lower value 0.983 | S. cerevisiae deletion strains, locus YDR502C, strain sam2, stronger effect = lower value 0.984 | S. cerevisiae deletion strains, locus YEL061C, strain CIN8, stronger effect = lower value 1.01 | S. cerevisiae deletion strains, locus YER110C, stronger effect = lower value 0.978 | S. cerevisiae deletion strains, locus YER155C, strain BEM2, stronger effect = lower value 1.01 | S. cerevisiae deletion strains, locus YER167W, strain BCK2, stronger effect = lower value 1.02 | S. cerevisiae deletion strains, locus YGL078C, strain dbp3, stronger effect = lower value 0.995 | S. cerevisiae deletion strains, locus YGL086W, strain mad1, stronger effect = lower value 0.994 | S. cerevisiae deletion strains, locus YGL248W, strain PDE1, stronger effect = lower value 1.02 | [1] 1.03 | S. cerevisiae deletion strains, locus YGR135W, strain pre9, stronger effect = lower value 0.995 | S. cerevisiae deletion strains, locus YGR252W, strain gcn5, stronger effect = lower value 0.987 | S. cerevisiae deletion strains, locus YHR030C, strain SLT2, stronger effect = lower value 1.01 | S. cerevisiae deletion strains, locus YHR079C, strain IRE1 (second series), stronger effect = lower value 0.983 | S. cerevisiae deletion strains, locus YHR094C, strain hxt1, stronger effect = lower value 0.975 | S. cerevisiae deletion strains, locus YHR129C, strain ARP1, stronger effect = lower value 1.02 | S. cerevisiae deletion strains, locus YHR200W, strain rpn10, stronger effect = lower value 0.986 | S. cerevisiae deletion strains, locus YIL066C, strain RNR3, stronger effect = lower value 1.03 | S. cerevisiae deletion strains, locus YIL073C, strain SPO22, stronger effect = lower value 1 | S. cerevisiae deletion strains, locus YIL125W, strain kgd1, stronger effect = lower value 0.991 | S. cerevisiae deletion strains, locus YIR030C, strain dcg1, stronger effect = lower value 0.996 | S. cerevisiae deletion strains, locus YJL095W, strain BCK1, stronger effect = lower value 1.03 | S. cerevisiae deletion strains, locus YJL134W, strain LCB3, stronger effect = lower value 1.01 | S. cerevisiae deletion strains, locus YJL168C, strain set2, stronger effect = lower value 0.989 | S. cerevisiae deletion strains, locus YJL187C, strain SWE1 (second series), stronger effect = lower value 1.02 | S. cerevisiae deletion strains, locus YJR043C, strain POL32, stronger effect = lower value 1.04 | [2] 1.02 | S. cerevisiae deletion strains, locus YKL009W, strain mrt4, stronger effect = lower value 1 | S. cerevisiae deletion strains, locus YKL068W, stronger effect = lower value 0.997 | S. cerevisiae deletion strains, locus YKL085W, strain MDH1 (second series), stronger effect = lower value 1.01 | S. cerevisiae deletion strains, locus YKL085W, strain MDH1, stronger effect = lower value 1.01 | S. cerevisiae deletion strains, locus YKL190W, strain CNB1, stronger effect = lower value 1.01 | S. cerevisiae deletion strains, locus YKR001C, strain vps1, stronger effect = lower value 0.989 | S. cerevisiae deletion strains, locus YLR039C, strain RIC1, stronger effect = lower value 1.08 | S. cerevisiae deletion strains, locus YLR058C, strain SHM2, stronger effect = lower value 1.02 | S. cerevisiae deletion strains, locus YLR102C, strain apc9, stronger effect = lower value 0.987 | S. cerevisiae deletion strains, locus YLR262C, strain YPT6, stronger effect = lower value 1.1 | S. cerevisiae deletion strains, locus YLR268W, strain sec22, stronger effect = lower value 0.983 | S. cerevisiae deletion strains, locus YLR330W, strain CHS5, stronger effect = lower value 1.01 | S. cerevisiae deletion strains, locus YLR342W, strain FKS1 (second series), stronger effect = lower value 1.03 | S. cerevisiae deletion strains, locus YLR371W, strain rom2, stronger effect = lower value 0.981 | S. cerevisiae deletion strains, locus YLR418C, strain cdc73, stronger effect = lower value 0.982 | S. cerevisiae deletion strains, locus YML016C, strain PPZ1, stronger effect = lower value 1.01 | S. cerevisiae deletion strains, locus YML032C, strain rad52, stronger effect = lower value 0.995 | S. cerevisiae deletion strains, locus YML124C, strain tub3, stronger effect = lower value 0.981 | S. cerevisiae deletion strains, locus YMR078C, strain ctf18, stronger effect = lower value 0.971 | S. cerevisiae deletion strains, locus YMR223W, strain ubp8, stronger effect = lower value 0.99 | [3] 1.14 | S. cerevisiae deletion strains, locus YNL067W, strain RPL9B, stronger effect = lower value 1.01 | [4] 1.01 | S. cerevisiae deletion strains, locus YNL233W, strain BNI4, stronger effect = lower value 1.03 | S. cerevisiae deletion strains, locus YNL250W, strain rad50, stronger effect = lower value 1.01 | S. cerevisiae deletion strains, locus YNL271C, strain bni1, stronger effect = lower value 0.982 | S. cerevisiae deletion strains, locus YNL298W, strain CLA4, stronger effect = lower value 0.994 | S. cerevisiae deletion strains, locus YNL307C, strain MCK1, stronger effect = lower value 0.991 | S. cerevisiae deletion strains, locus YNL322C, strain KRE1, stronger effect = lower value 1.01 | S. cerevisiae deletion strains, locus YNR052C, strain pop2, stronger effect = lower value 0.991 | S. cerevisiae deletion strains, locus YOL012C, strain htz1 0.762 | S. cerevisiae deletion strains, locus YOL147C, strain pex11, stronger effect = lower value 0.985 | S. cerevisiae deletion strains, locus YOR061W, strain CKA2, stronger effect = lower value 1.02 | S. cerevisiae deletion strains, locus YOR069W, strain VPS5, stronger effect = lower value 1.01 | S. cerevisiae deletion strains, locus YOR136W, strain idh2, stronger effect = lower value 0.985 | S. cerevisiae deletion strains, locus YOR144C, strain elg1, stronger effect = lower value 0.984 | S. cerevisiae deletion strains, locus YOR184W, strain ser1, stronger effect = lower value 0.989 | S. cerevisiae deletion strains, locus YOR316C, strain cot1, stronger effect = lower value 0.983 | S. cerevisiae deletion strains, locus YPR119W, strain clb2, stronger effect = lower value 0.987 | S. cerevisiae deletion strains, locus YPR141C, strain kar3, stronger effect = lower value 0.995 | S. cerevisiae deletion strains, locus YPR163C, strain tif3, stronger effect = lower value 0.985 | S. cerevisiae deletion strains, locus YPR167C, strain met16, stronger effect = lower value 0.989 | S. cerevisiae deletion strains, strain wtn01, stronger effect = lower value 0.989 | S. cerevisiae strains, strain wild type, stronger effect = lower value 1.02

CC(C)CN(C)c1nc(N)c(C(=O)N=C(N)N)nc1Cl
inactive: S. cerevisiae deletion strains, locus YAL040C, strain CLN3, stronger effect = lower value 0.968 | S. cerevisiae deletion strains, locus YCL061C, strain MRC1 (second series), stronger effect = lower value 0.963 | S. cerevisiae deletion strains, locus YER002W, strain NOP16, stronger effect = lower value 1.04 | [1] 0.99 | [2] 0.957 | S. cerevisiae deletion strains, locus YMR263W, strain SAP30, stronger effect = lower value 0.986 | [3] 0.971 | S. cerevisiae deletion strains, locus YNL128W, strain TEP1, stronger effect = lower value 0.986 | [4] 0.855 | S. cerevisiae deletion strains, locus YNL175C, strain NOP13, stronger effect = lower value 1.01 | S. cerevisiae deletion strains, locus YNL197C, strain WHI3, stronger effect = lower value 1 | S. cerevisiae deletion strains, locus YNL224C, strain SQS1, stronger effect = lower value 1.03
active: S. cerevisiae deletion strains, locus YOR083W, strain WHI5 (second series), stronger effect = lower value 0.866
